PubChem BioAssay
A number with no mark means an inactive call. For part of these data: Measured potencies and affinities stand elsewhere. Active and inactive are the calls of the source. Unless noted, no rule for the calls is given here.

Columns and labels:
[1] = antimalarial activity against Dd2 strain (AID 2302;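 active = growth inhibition above 50% at the single 2 µM test dose, taken to imply half-maximal potency below 2 µM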;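 also: 0% = DMSO untreated growth and 100% = chloroquine plus artemisinin killed control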); settings: P. falciparum Dd2 in RBCs, LDH growth readout, 72 h; at 2 µM; active compounds read high
[2] = human hepatoma cell viability loss – ATP luminescence, cytotoxicity control for P. falciparum antimalarial project, primary screen (AID 2303;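 active = inhibition above 50%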;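 also: 0% = DMSO wells and 100% = digitonin-killed cells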); settings: HepG2 viability, 24-48 h, at 10 µM, active compounds read high
[3] = molecular target: L-lactate dehydrogenase (Plasmodium falciparum (isolate CDC / Honduras)) (UniProt Q27743); test: PfLDH activity inhibition – cell lysate, 3D7 strain, counter-screen for P. falciparum growth inhibition project (AID 2304);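 also: 0% = vehicle and 100% = reference inhibitor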; settings: P. falciparum 3D7 crude extract, LDH APAD/NBT absorbance; at 2 µM; active compounds read high
Sequence of L-lactate dehydrogenase (Plasmodium falciparum (isolate CDC / Honduras)) (Q27743 whole entry, looked up): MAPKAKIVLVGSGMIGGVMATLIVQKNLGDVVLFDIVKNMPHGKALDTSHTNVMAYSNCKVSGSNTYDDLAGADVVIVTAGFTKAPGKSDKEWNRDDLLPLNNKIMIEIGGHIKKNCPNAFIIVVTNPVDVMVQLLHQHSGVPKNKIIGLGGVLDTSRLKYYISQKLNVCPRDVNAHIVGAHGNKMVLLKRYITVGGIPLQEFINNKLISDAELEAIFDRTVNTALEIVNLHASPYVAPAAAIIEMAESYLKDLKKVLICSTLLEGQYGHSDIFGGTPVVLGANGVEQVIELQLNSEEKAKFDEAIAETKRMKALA

[4] = inhibition of 3D7 malaria parasite growth – strain 3D7 (AID 2306);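 also: 0% = DMSO wells and 100% = chloroquine plus artemisinin control wells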; settings: P. falciparum 3D7 erythrocytic growth, LDH absorbance, 72 h; at 2 µM; active compounds read high
[5] = molecular target: Calcium-dependent protein kinase 1 (Plasmodium falciparum (isolate 3D7)) (UniProt P62344); test: PfCDPK1 kinase inhibitors, biochemical, TCAMS library (AID 1159585; cut-off not given, nearly all actives have IC50 up to about 0.98 µM;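 also: inhibitors leave more ATP so luminescence rises with inhibition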); settings: recombinant PfCDPK1, Kinase-Glo ATP depletion luminescence
Sequence of Calcium-dependent protein kinase 1 (Plasmodium falciparum (isolate 3D7)) (P62344 whole entry, looked up): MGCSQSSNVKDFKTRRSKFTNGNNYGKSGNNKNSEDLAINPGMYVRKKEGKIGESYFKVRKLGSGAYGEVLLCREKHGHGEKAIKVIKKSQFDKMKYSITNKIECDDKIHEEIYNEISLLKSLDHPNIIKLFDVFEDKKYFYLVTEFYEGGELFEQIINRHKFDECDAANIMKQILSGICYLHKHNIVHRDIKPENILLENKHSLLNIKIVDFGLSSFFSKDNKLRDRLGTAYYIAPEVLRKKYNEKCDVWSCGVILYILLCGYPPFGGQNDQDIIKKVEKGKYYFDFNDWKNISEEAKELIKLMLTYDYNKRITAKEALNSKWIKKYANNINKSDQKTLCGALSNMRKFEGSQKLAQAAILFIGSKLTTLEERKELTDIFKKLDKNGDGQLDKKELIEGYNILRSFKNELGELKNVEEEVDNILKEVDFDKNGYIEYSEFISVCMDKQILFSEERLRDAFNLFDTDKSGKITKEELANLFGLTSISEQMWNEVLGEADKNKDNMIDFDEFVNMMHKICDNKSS

[6] = molecular target: Plasmodium falciparum protein kinase 6 (PK6, PF3D7_1337100) (UniProt Q8IDW1); test: PfPK6 kinase inhibitors, biochemical, TCAMS library (AID 1159586); settings: recombinant PfPK6, Kinase-Glo ATP depletion luminescence
Sequence of Plasmodium falciparum protein kinase 6 (PK6, PF3D7_1337100) (Q8IDW1 1-305): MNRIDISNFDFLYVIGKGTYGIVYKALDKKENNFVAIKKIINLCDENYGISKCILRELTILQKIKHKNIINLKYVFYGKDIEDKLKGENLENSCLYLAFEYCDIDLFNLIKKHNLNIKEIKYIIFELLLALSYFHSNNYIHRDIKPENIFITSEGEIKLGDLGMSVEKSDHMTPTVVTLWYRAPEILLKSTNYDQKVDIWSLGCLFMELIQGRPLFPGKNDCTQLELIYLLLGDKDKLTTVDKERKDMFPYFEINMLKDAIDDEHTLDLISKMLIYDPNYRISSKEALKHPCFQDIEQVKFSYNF

[7] = molecular target: Protein kinase 7 (PK7), Plasmodium falciparum 3D7 (PF3D7_0213400) (UniProt Q7YTF7); test: inhibition of Plasmodium PK7 catalytic activity – biochemical, TCAMS antimalarial set, Kinase-Glo luminescence (AID 1159587); settings: recombinant PfPK7, Kinase-Glo ATP depletion luminescence
Sequence of Protein kinase 7 (PK7), Plasmodium falciparum 3D7 (PF3D7_0213400) (Q7YTF7 1-343): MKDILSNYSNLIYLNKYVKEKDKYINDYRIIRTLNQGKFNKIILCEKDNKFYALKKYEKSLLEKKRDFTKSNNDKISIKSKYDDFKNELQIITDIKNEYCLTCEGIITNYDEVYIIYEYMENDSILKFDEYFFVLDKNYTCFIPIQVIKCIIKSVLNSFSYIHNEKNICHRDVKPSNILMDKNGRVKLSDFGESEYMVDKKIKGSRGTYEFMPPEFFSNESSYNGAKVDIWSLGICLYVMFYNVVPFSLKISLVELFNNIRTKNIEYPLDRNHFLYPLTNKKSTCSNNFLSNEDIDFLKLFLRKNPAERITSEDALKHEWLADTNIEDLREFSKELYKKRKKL

[8] = molecular target: Calcium-dependent protein kinase 4 (Plasmodium falciparum (isolate 3D7)) (UniProt Q8IBS5); test: PfCDPK4 kinase inhibitors, biochemical, TCAMS library (AID 1159588; cut-off not given, nearly all actives have IC50 up to about 0.91 µM); settings: recombinant PfCDPK4, Kinase-Glo ATP depletion luminescence
Sequence of Calcium-dependent protein kinase 4 (Plasmodium falciparum (isolate 3D7)) (Q8IBS5 whole entry, looked up): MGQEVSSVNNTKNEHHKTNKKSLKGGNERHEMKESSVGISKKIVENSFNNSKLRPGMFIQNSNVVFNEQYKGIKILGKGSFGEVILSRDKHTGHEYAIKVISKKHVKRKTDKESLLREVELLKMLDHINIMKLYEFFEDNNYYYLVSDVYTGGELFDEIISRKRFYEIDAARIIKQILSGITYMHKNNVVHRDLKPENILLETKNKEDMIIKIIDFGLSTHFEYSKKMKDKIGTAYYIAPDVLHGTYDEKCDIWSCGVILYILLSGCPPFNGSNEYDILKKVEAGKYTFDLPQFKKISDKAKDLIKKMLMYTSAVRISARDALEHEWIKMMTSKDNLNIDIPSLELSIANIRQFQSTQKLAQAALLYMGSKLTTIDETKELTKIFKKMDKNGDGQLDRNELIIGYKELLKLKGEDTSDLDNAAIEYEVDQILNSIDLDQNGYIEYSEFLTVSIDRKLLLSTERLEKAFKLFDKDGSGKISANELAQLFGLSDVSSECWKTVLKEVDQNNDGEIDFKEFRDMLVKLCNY

Q: With O=C(NC1CCN(Cc2ccccc2)CC1)c1ccc(CNC2CCN(Cc3ccccc3)CC2)cc1 as the compound, how does the growth inhibition [1] read?
A: 58% (active)

Q: What about the inhibition [2] of the same compound?
A: 14%

Q: What about the inhibition [3] of the same compound?
A: 3%

Q: And the growth inhibition [4]?
A: 99% (active)

Q: What about the outcome [5] of the same compound?
A: inactive

Q: What about the outcome [6] of the same compound?
A: inactive

Q: And the outcome [7]?
A: inactive

Q: And the outcome [8]?
A: inactive

Q: Which results are given for Clc1ccccc1OCc1ccccn1?
A: growth inhibition [1]: 2%; inhibition [2]: 2%; inhibition [3]: -3%; growth inhibition [4]: 85% (active); outcome [5]: inactive; outcome [6]: inactive; outcome [7]: inactive; outcome [8]: inactive

Q: With O=C(NCCCCN1CCC(c2ccc3c(c2OCC2COCO2)CCCC3)CC1)c1ccc(-c2ccc(C(F)(F)F)cc2)cc1 (stereo not drawn) as the compound, how does the growth inhibition [1] read?
A: 45%

Q: What about the inhibition [2] of the same compound?
A: 91% (active)

Q: And the inhibition [3]?
A: -2%

Q: What about the growth inhibition [4] of the same compound?
A: 99% (active)

Q: And the outcome [5]?
A: inactive

Q: And the outcome [6]?
A: inactive

Q: And the outcome [7]?
A: inactive

Q: What about the outcome [8] of the same compound?
A: inactive

Q: Which growth inhibition [1] does the source give for OCCN1CCN(Cc2ccc(-c3cccc(-c4nc5ccccc5[nH]4)c3)cc2)CC1 here?
A: 16%

Q: And the inhibition [2]?
A: 32%

Q: What about the inhibition [3] of the same compound?
A: 6%

Q: And the growth inhibition [4]?
A: 96% (active)

Q: And the outcome [5]?
A: inactive

Q: And the outcome [6]?
A: inactive

Q: And the outcome [7]?
A: inactive

Q: And the outcome [8]?
A: inactive

Q: For CCOc1cc(Br)c(C(C)NC(=O)c2ccccc2)cc1OCC (stereo not drawn), which growth inhibition [1] is on record?
A: 10%

Q: And the inhibition [2]?
A: -2%

Q: And the inhibition [3]?
A: 5%

Q: What about the growth inhibition [4] of the same compound?
A: 92% (active)

Q: What about the outcome [5] of the same compound?
A: inactive

Q: What about the outcome [6] of the same compound?
A: inactive

Q: And the outcome [7]?
A: inactive

Q: And the outcome [8]?
A: inactive

Q: What does the source list for CS(=O)(=O)Nc1ccc(OCCCCCCOc2ccc(NS(C)(=O)=O)cc2)cc1?
A: growth inhibition [1]: 82% (active); inhibition [2]: 3%; inhibition [3]: 4%; growth inhibition [4]: 93% (active); outcome [5]: inactive; outcome [6]: inactive; outcome [7]: inactive; outcome [8]: inactive

Q: Which growth inhibition [1] does the source give for CC1(C)N=C(N)N=C(N)N1OCCCOc1cc(Cl)c(Cl)cc1Cl here?
A: 95% (active)

Q: And the inhibition [2]?
A: 60% (active)

Q: And the inhibition [3]?
A: -1%

Q: What about the growth inhibition [4] of the same compound?
A: 95% (active)

Q: And the outcome [5]?
A: inactive

Q: And the outcome [6]?
A: inactive

Q: What about the outcome [7] of the same compound?
A: inactive

Q: What about the outcome [8] of the same compound?
A: inactive

Q: With CN1CCCN(Cc2cccc(-c3cccc(NC(=O)c4cccc(C#N)c4)c3)c2)CC1 as the compound, how does the growth inhibition [1] read?
A: 33%

Q: What about the inhibition [2] of the same compound?
A: 18%

Q: What about the inhibition [3] of the same compound?
A: 2%

Q: What about the growth inhibition [4] of the same compound?
A: 95% (active)

Q: What about the outcome [5] of the same compound?
A: inactive

Q: What about the outcome [6] of the same compound?
A: inactive

Q: What about the outcome [7] of the same compound?
A: inactive

Q: And the outcome [8]?
A: inactive

Q: Which growth inhibition [1] does the source give for Cc1cc(N[C@@H](Cc2ccccc2)C(=O)NCCc2ccccc2)nc(NCC2CCCCC2)n1 here?
A: 95% (active)

Q: And the inhibition [2]?
A: 24%

Q: What about the inhibition [3] of the same compound?
A: -2%

Q: What about the growth inhibition [4] of the same compound?
A: 101% (active)

Q: And the outcome [5]?
A: inactive

Q: And the outcome [6]?
A: inactive

Q: And the outcome [7]?
A: inactive

Q: What about the outcome [8] of the same compound?
A: inactive

Q: What does the source list for CCCCCCN1CCCN(Cc2ccc(C(=O)Nc3ccc(C)c(F)c3)cc2)CC1?
A: growth inhibition [1]: 58% (active); inhibition [2]: 47%; inhibition [3]: 0%; growth inhibition [4]: 92% (active); outcome [5]: inactive; outcome [6]: inactive; outcome [7]: inactive; outcome [8]: inactive

Q: What does the source list for FC(F)(F)c1ccc2nc(-c3ccc(-c4ccc(CN5CCN(c6ccncc6)CC5)cc4)cc3)[nH]c2c1?
A: growth inhibition [1]: 99% (active); inhibition [2]: 91% (active); inhibition [3]: 6%; growth inhibition [4]: 101% (active); outcome [5]: inactive; outcome [6]: inactive; outcome [7]: inactive; outcome [8]: inactive

Q: For COc1cccc(-c2cc(-c3ccc(NC(=O)c4ccccc4)cc3)c3c(N)ncnc3n2)c1, which growth inhibition [1] is on record?
A: 98% (active)

Q: And the inhibition [2]?
A: -4%

Q: And the inhibition [3]?
A: 0%

Q: And the growth inhibition [4]?
A: 99% (active)

Q: And the outcome [5]?
A: inactive

Q: What about the outcome [6] of the same compound?
A: inactive

Q: And the outcome [7]?
A: inactive

Q: And the outcome [8]?
A: inactive

Q: Which results are given for O=C(Nc1ccc(OC2CCN(Cc3ccc(F)cc3)C2)c(Cl)c1)c1cccs1 (stereo not drawn)?
A: growth inhibition [1]: 97% (active); inhibition [2]: 21%; inhibition [3]: 2%; growth inhibition [4]: 98% (active); outcome [5]: inactive; outcome [6]: inactive; outcome [7]: inactive; outcome [8]: inactive

Q: Which results are given for O=C(Nc1cccc(-c2ccc(-c3nc4ccc(C(F)(F)F)cc4[nH]3)cc2)c1)c1ccncc1?
A: growth inhibition [1]: 90% (active); inhibition [2]: 79% (active); inhibition [3]: -1%; growth inhibition [4]: 100% (active); outcome [5]: inactive; outcome [6]: inactive; outcome [7]: inactive; outcome [8]: inactive

Q: With CCCc1cc(=O)oc2cc(OC)c(C(=O)CC(C)C)c(OC)c12 as the compound, how does the growth inhibition [1] read?
A: 67% (active)

Q: And the inhibition [2]?
A: 3%

Q: What about the inhibition [3] of the same compound?
A: 2%

Q: And the growth inhibition [4]?
A: 81% (active)

Q: What about the outcome [5] of the same compound?
A: inactive

Q: What about the outcome [6] of the same compound?
A: inactive

Q: What about the outcome [7] of the same compound?
A: inactive

Q: What about the outcome [8] of the same compound?
A: inactive

Q: What does the source list for COc1ccc(CNc2nccc3ccc(-c4ccc(N)nc4)cc23)cc1?
A: growth inhibition [1]: 49%; inhibition [2]: 7%; inhibition [3]: 2%; growth inhibition [4]: 93% (active); outcome [5]: inactive; outcome [6]: inactive; outcome [7]: inactive; outcome [8]: inactive

Q: With Cc1noc(-c2cccs2)c1C(=O)NC(C)c1cccc2ccccc12 (stereo not drawn) as the compound, how does the growth inhibition [1] read?
A: 95% (active)

Q: And the inhibition [2]?
A: -2%

Q: And the inhibition [3]?
A: -4%

Q: And the growth inhibition [4]?
A: 97% (active)

Q: And the outcome [5]?
A: inactive

Q: What about the outcome [6] of the same compound?
A: inactive

Q: What about the outcome [7] of the same compound?
A: inactive

Q: And the outcome [8]?
A: inactive

Q: For COc1ccc(C2CC(c3cccs3)=NN2C(=O)c2ccco2)cc1OC (stereo not drawn), which growth inhibition [1] is on record?
A: 97% (active)

Q: What about the inhibition [2] of the same compound?
A: -3%

Q: And the inhibition [3]?
A: 4%

Q: And the growth inhibition [4]?
A: 101% (active)

Q: What about the outcome [5] of the same compound?
A: inactive

Q: What about the outcome [6] of the same compound?
A: inactive

Q: And the outcome [7]?
A: inactive

Q: What about the outcome [8] of the same compound?
A: inactive

Q: Which growth inhibition [1] does the source give for CC(C)c1cc(N)c2cc(NC(=O)COCC(=O)Nc3ccc4nc(C(C)C)cc(N)c4c3)ccc2n1 here?
A: 95% (active)

Q: And the inhibition [2]?
A: -8%

Q: What about the inhibition [3] of the same compound?
A: 0%

Q: What about the growth inhibition [4] of the same compound?
A: 95% (active)

Q: What about the outcome [5] of the same compound?
A: inactive

Q: What about the outcome [6] of the same compound?
A: inactive

Q: And the outcome [7]?
A: inactive

Q: What about the outcome [8] of the same compound?
A: inactive

Q: For N#Cc1ccc(N2CCN(Cc3ccc(-c4ccc(-c5nc6ccc(C(F)(F)F)cc6[nH]5)cc4)cc3)CC2)nc1, which growth inhibition [1] is on record?
A: 90% (active)

Q: What about the inhibition [2] of the same compound?
A: 19%

Q: What about the inhibition [3] of the same compound?
A: 4%

Q: And the growth inhibition [4]?
A: 101% (active)

Q: And the outcome [5]?
A: inactive

Q: And the outcome [6]?
A: inactive

Q: What about the outcome [7] of the same compound?
A: inactive

Q: And the outcome [8]?
A: inactive

Q: For Cc1ccc(N2C(N)=NC(N)=NC2c2ccccc2)cc1 (stereo not drawn), which growth inhibition [1] is on record?
A: 1%

Q: What about the inhibition [2] of the same compound?
A: 11%

Q: What about the inhibition [3] of the same compound?
A: -1%

Q: What about the growth inhibition [4] of the same compound?
A: 94% (active)

Q: What about the outcome [5] of the same compound?
A: inactive

Q: And the outcome [6]?
A: inactive

Q: And the outcome [7]?
A: inactive

Q: And the outcome [8]?
A: inactive
